Measurements taken from PubChem BioAssay AID463173 (ICCB-Longwood Screening Facility, Harvard Medical School, 2010).
In all, about 52,000 compounds went through this assay and about 4,300 (8.3%) were called active. The sample as a whole holds a higher share of actives than the screen did. A number with no mark means an inactive call. Rule as the data show it: active = survival mostly below about 52% (no sharp cut-off); inactive = mostly above about 56%.

What follows are molecules tested on DeltatarO mutant (assay: growth inhibition of S. aureus wild type versus tarO mutant, primary screen, teichoic acid synthesis inhibitors, RN4220, OD600 (AID 463173)). Details: OD600, 18 h, active compounds read low, screened at 18.75 µg/mL (by protocol).

Structure (SMILES)	survival
O=C(Nc1ccccc1F)C(Cc1ccccc1)n1cccc1 (stereo not drawn)	77%
COCCn1nnnc1C(c1ccc2ncccc2c1)N1CCc2ccccc21 (stereo not drawn)	98%
O=S(=O)(c1ccc(Cl)cc1)c1nnn2c1nc(N1CCCCC1)c1sccc12	52%
Cc1ccccc1CN1C(=O)c2ccccc2S(=O)(=O)c2ccc(C(=O)OCC3CCCO3)cc21 (stereo not drawn)	71%
CCc1ccc(CNC(=O)c2c3c(nc4ccccc24)C(=O)N(C2CCCCC2)C3)cc1	37% (active)
COc1cc(CNCCSc2nnnn2C)ccc1OCc1c(F)cccc1Cl	58%
CCC(=O)N1CCc2cc(S(=O)(=O)NC(CC(C)C)C(=O)Nc3ccc(CC)cc3)ccc21 (stereo not drawn)	60% (active)
CCOC(=O)c1cccc(NC(=O)CCn2c(-c3ccc(F)cc3)cc(C(=O)OCC)c2C)c1	76%
Cc1ccc(-c2nc(Cn3c(=O)cc(-c4ccccc4)c4c(C)nn(C)c43)c(C)o2)cc1	108%
COc1ccc(S(=O)(=O)n2nc(C)c(S(=O)(=O)N3CCCCCC3)c2C)cc1C	81%
COC(=O)c1cc(NC(=O)Cn2nc(-c3ccc(C)c(C)c3)ccc2=O)cc(C(=O)OC)c1	65%
COc1ccc(Cn2ccc3nc(C)c(C(=O)NCc4ccc(OC)cc4OC)cc3c2=O)cc1	25% (active)
O=C(CCn1cnc2onc(-c3ccc(F)cc3)c2c1=O)N1CCN(c2ccc(F)cc2)CC1	77%
CCOC(=O)c1c(NC(=O)c2cc(C(C)C)on2)sc(C(C)=O)c1C	123%
COc1ccc(CNC(=O)c2cc(-c3ccc(Br)s3)nc3ccccc23)cc1	77%
CCn1cc(C(=O)NCCc2ccc(Cl)cc2)c(=O)c2cc(S(=O)(=O)N3CCC(C)CC3)ccc21	105%
COc1ccc(CC(=O)N2N=C(c3ccncc3)CC2(O)C(F)(F)F)cc1 (stereo not drawn)	104%
CC(C)c1nn2c(=O)cc(COC(=O)c3ccc(NC(=O)COc4ccccc4)cc3)nc2s1	98%
CN1CCN(c2ncc3c(n2)CCN(Cc2cc(Br)cs2)C3)CC1	109%
CC1CCc2sc3ncnc(NCCCN(C)C)c3c2C1 (stereo not drawn)	117%
Cc1ccc(NC(=O)/C=C/c2ccc(C)o2)c(C)c1	46%
CC(C)NC(=O)c1ccc(Cn2c(SCc3ccc(F)cc3)nc3cccnc32)cc1	55%
COc1ccc(-c2nc3ccccc3o2)cc1NC(=O)c1cccc2c(Cl)cccc12	52%
Cc1ccc(CN2c3ccccc3-c3nc(SCC(=O)NCc4ccccc4)ncc3S2(=O)=O)cc1	17% (active)

Structure (SMILES)	survival
O=[N+]([O-])c1cc(-c2nc(-c3ccco3)no2)ccc1NCc1ccccc1	47% (active)
CCCCCCNC(=O)CCc1c(C)nc2nc(-c3cc(OC)cc(OC)c3)nn2c1C	57%
COc1ccc(-c2nnc(SCc3nnc(-c4ccccc4)o3)o2)cc1OC	73%
COc1ccc(N(C(=O)c2ccc(OC)c(OC)c2)S(=O)(=O)c2ccc(Cl)cc2)cc1	80%
Cc1ccc(OCCCCn2nnc3sc4c(c3c2=O)CCC(C)C4)cc1 (stereo not drawn)	56%
COc1ccccc1C1CC(=O)N(c2cccc(C(F)(F)F)c2)C2=C1C(=O)OC2 (stereo not drawn)	56%
CCn1ccc2cc(S(=O)(=O)N3CCCN(C(=O)Nc4ccc(C)c(F)c4)CC3)ccc21	73%
COc1ccc(NC(=O)CSc2nc3ccccc3nc2N2CCCCC2)cc1	18% (active)
CCN(CC)S(=O)(=O)c1ccc2c(c1)nc(CN(C)C(=O)c1cccc(Cl)c1)n2C	71%
COc1ccc(NC(=O)CSc2nc(-c3ccc(OC)cc3)[nH]c2-c2ccc(OC)cc2)cc1	71%
Cc1cc(=O)n2nc(N3CCC(C(=O)NCCCOC(C)C)CC3)sc2n1	100%
COc1ccc(NC(=O)CN(C)S(=O)(=O)c2cccc3nsnc23)cc1	106%
CS(=O)(=O)c1ncc(Cl)c(C(=O)N(Cc2ccc(Cl)cc2)Cc2ccco2)n1	4% (active)
CCOC(=O)COc1ccc(C)cc1C(=O)c1ccn2nc(-c3ccc(F)cc3)cc2n1	69%
Cc1ccc(-n2nc(C)c3c(C(=O)Nc4ccc(C)cc4Cl)cc(C)nc32)cc1	63%
CCN(c1cc(C)cc(C)c1)S(=O)(=O)c1nnc(NC(=O)c2cccs2)s1	25% (active)
Cc1ccccc1/C=C(\C#N)c1nc(-c2ccc(Cl)cc2)cs1	14% (active)
CCOc1ccc(-c2c(C)nn3c(C)c(C(=O)NCc4cccc(OC)c4)cnc23)cc1OCC	77%
Cc1ccccc1NC(=O)c1c(C)oc2ccc(O)c(CN3CCCC(C)C3)c12 (stereo not drawn)	108%
CC1CCN(c2nc3c(S(=O)(=O)c4ccccc4)nnn3c3ccc(Cl)cc23)CC1	69%
Cc1ccc(C2=NN(CC(=O)NCCN(CC(C)C)CC(C)C)C(=O)CC2)cc1	131%
CCn1cc(C(=O)N2CCN(c3ccccc3F)CC2)c(=O)c2cc(S(=O)(=O)N(C)C)ccc21	122%
Cc1ccc(C)c(N2CCN(CCCNC(=O)Nc3ccc(Cl)cc3)CC2)c1	-5% (active)
Cc1ccc(NC(=O)CCS(=O)(=O)c2cc(Br)cc3c2N(C(=O)C2CC2)CC3)cc1	90%

Structure (SMILES)	survival
CCCOc1ccc(-c2nonc2NC(=O)c2ccco2)cc1OCCC	111%
CCn1c(COc2ccc(Cl)cc2Cl)nc2ccccc21	57%
COc1ccc2c(Sc3ccccc3)c(C(=O)N3CCC(C)CC3)[nH]c2c1	69%
O=[N+]([O-])c1cc(-c2nc(-c3ccccc3)no2)ccc1NCc1ccco1	64%
Cc1nc2c(C(=O)NCc3ccccc3)c[nH]n2c(=O)c1Cc1ccccc1Cl	49%
Cc1cccc(-c2nc(CSCC(=O)N3CCN(c4cccc(C)c4C)CC3)c(C)o2)c1	8% (active)
CCC(C(=O)Nc1cccc(Cl)c1C)n1nc(-c2ccc(C)cc2)ccc1=O (stereo not drawn)	41% (active)
Cc1ccc(-n2c(CCC(=O)O)ccc2-c2cccs2)cc1C	46%
COc1cc2c(cc1NC(=O)COc1ccc(Br)cc1C)oc1ccccc12	119%
O=C(c1ccccc1)n1nc(-c2ccco2)nc1NCc1ccccc1Cl	103%
CC1CCCN(Cc2nc3c(c(=O)n(C)c(=O)n3C)n2Cc2ccc(Cl)cc2)C1 (stereo not drawn)	90%
O=S(=O)(NCc1nc2cccnc2n1Cc1ccc(F)cc1)c1ccc(Cl)s1	-5% (active)
CCOC(=O)c1cc(S(=O)(=O)N2CCN(c3ccccc3F)CC2)[nH]n1	-5% (active)
COc1ccc(-c2cc(C(F)(F)F)n3nc(C(=O)Nc4cccc(C(F)(F)F)c4)c(Br)c3n2)cc1	73%
Cc1ccc(CNC(=O)c2cc3c(=O)n4cccc(C)c4nc3s2)cc1	54% (active)
Cc1cccc(-c2nc(N3CCN(c4ccc(F)cc4)CC3)c3ccccc3n2)c1	54%
Cc1ccc(OCc2nc3ccccc3n2Cc2ccccc2Cl)cc1	-8% (active)
Cc1cccc(CNC(=O)CCn2c(=O)c3cccn3c3ccc(F)cc32)c1	92%
CCOC(=O)c1ccc(NC(=O)c2nc(S(=O)(=O)Cc3ccccc3)ncc2Cl)cc1	-2% (active)
O=C(NCc1ccccc1)C(c1ccco1)N(C(=O)c1csnn1)c1ccccc1 (stereo not drawn)	81%
Cc1ccc(-c2nc(S(=O)(=O)c3ccc(C)cc3)c(N3CCN(c4ccccc4)CC3)o2)cc1	97%
CCCS(=O)(=O)NCCc1sc2nc(-c3ccc(F)cc3)nn2c1C	76%
Cc1ccc(S(=O)(=O)Nc2ccc3c(c2)CCCN3C(=O)c2cccs2)cc1	75%
Cc1ccc(S(N)(=O)=O)cc1NC(=O)c1c(-c2c(Cl)cccc2Cl)noc1C	55% (active)

Structure (SMILES)	survival
COc1ccc(C2C=C(c3ccccc3)Nc3nc(NC(=O)c4ccc(C)cc4)nn32)cc1 (stereo not drawn)	44% (active)
CC(C)Oc1ccc(C(=O)N(Cc2ccc(N(C)C)cc2)Cc2ccco2)cc1	59%
Fc1ccc(Cn2c(-c3cccc(Br)c3)nc3ccccc32)cc1	109%
Cc1nc2c(-c3ccccc3)c(C)[nH]n2c(=O)c1Cc1ccc(Br)cc1	7% (active)
CN(C)c1ccc(CNC(=O)CN(C)S(=O)(=O)c2ccc3c(c2)c(=O)n(C)c(=O)n3C)cc1	97%
Cc1ccccc1-c1nc(CNC(=O)NC2CCCCC2)c(C)o1	67%
CCN(Cc1ccccc1)c1ncnc2c1nnn2C	57%
CC(=O)Nc1c(C)nn(-c2ccccc2)c1N1CCC(C(=O)Nc2ccc(C)cc2Cl)CC1	72%
CCNC(=O)c1cc2n(n1)CCCN(Cc1ccc(C)cc1)C2=O	49%
Cc1ccc2onc(CNC(=O)Nc3cc(F)ccc3F)c2c1	49%
O=C(CSc1ncc2c(n1)-c1ccccc1N(Cc1ccc(F)cc1)S2(=O)=O)c1ccc(Cl)cc1	89%
COc1ccc(S(=O)(=O)N(CCc2ccccc2)CC(N)=O)cc1	88%
O=S(=O)(c1ccccc1)N1CCC(O)(c2ccccc2)C2CCCCC21 (stereo not drawn)	73%
COc1ccc(S(=O)(=O)Nc2cccc(-c3ccc(N4CCOCC4)nn3)c2)cc1F	88%
Cc1cn2c(=O)cc(COC(=O)c3cccc(NC(=O)COc4ccccc4C)c3)nc2s1	85%
Cc1cccc(C)c1OCc1nc2c3cnn(-c4ccccc4Br)c3ncn2n1	69%
Cc1cccc(CN2CCC(CNC(=O)Cn3ncc4c([nH]c5ccc(C)cc54)c3=O)CC2)c1	120%
COc1ccc(N2CCN(S(=O)(=O)c3ccc(CC(C)C)cc3)CC2)cc1	56% (active)
COc1ccc2c(c1)-c1nc(NC(=O)c3cc(OC)c(OC)c(OC)c3)sc1CC2	57%
Cc1ccc(NC(=O)CCn2nc(C)c3c(C)n(-c4ccccc4)nc3c2=O)cc1Cl	117%
CCOC(=O)c1ccc(NC(=O)Nc2cccc(OCc3cc(=O)n4ccc(C)cc4n3)c2)cc1	68%
